Source: PubChem BioAssay AID1159580 (chemical genetic matrix, 2015)
Several values for one entry are separate records, joined by “and”; a condition that tells them apart may be missing. Identical values can stand only once. Among all 5,500 compounds or so, about 2,000 (36%) were called active. About 18% were inconclusive and are not listed. No stated cut-off is given here; in the data, active means normalized growth mostly below about 0.91 (no sharp cut-off); inconclusive means no clear call, values can overlap the other calls; inactive means mostly above about 0.92. The list shows a part of the results.

Test: chemical genetic growth profiling, strain panel (AID 1159580);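 further: tested at 20 µM; growth read once vehicle control cultures reached saturation at 30 °C; 1 = growth at the plate median or of vehicle wells; lower values mean less growth of the strain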
Conditions: S. cerevisiae deletion strains, growth OD

Measured: normalized growth

CC(=O)CC1CCCCN1 (configuration not stated)
inactive: locus YAL013W, strain DEP1, hits give low values 1.01 | locus YAL021C, strain ccr4, hits give low values 1.02 | locus YAL026C, strain drs2, hits give low values 1.01 | locus YAL030W, strain snc1, hits give low values 1.02 | locus YBL061C, strain skt5, hits give low values 1.02 | locus YBR009C, strain hhf1, hits give low values 1.02 | locus YBR021W, strain FUR4, hits give low values 0.985 | locus YBR023C, strain chs3, hits give low values 1.03 | locus YBR171W, strain sec66, hits give low values 1.02 | locus YBR229C, strain ROT2, hits give low values 1.02 | locus YBR231C, strain swc5, hits give low values 1.01 | locus YBR279W, strain paf1, hits give low values 1.03 | locus YCL011C, strain gbp2, hits give low values 1.02 | locus YCL016C, strain dcc1, hits give low values 1.03 | locus YCL029C, strain bik1, hits give low values 0.99 | locus YCL061C, strain MRC1, hits give low values 1.01 | locus YCL069W, strain vba3, hits give low values 1 | locus YCR088W, strain abp1, hits give low values 1.02 | locus YDL005C, strain med2, hits give low values 1.02 | locus YDL035C, strain GPR1, hits give low values 1.02 | locus YDL040C, strain nat1, hits give low values 1.02 | locus YDL074C, strain BRE1, hits give low values 1.03 | locus YDL101C, strain DUN1, hits give low values 1.02 | locus YDL134C, strain PPH21, hits give low values 1.01 | locus YDL185W, strain tfp1, hits give low values 1 | locus YDL192W, strain arf1, hits give low values 0.992 | locus YDR001C, strain nth1, hits give low values 1.01 | locus YDR069C, strain doa4, hits give low values 1.01 | locus YDR101C, strain arx1, hits give low values 0.982 | locus YDR137W, strain rgp1, hits give low values 1.04 | locus YDR150W, strain NUM1, hits give low values 1.02 | locus YDR159W, strain sac3, hits give low values 1.01 | locus YDR162C, strain NBP2, hits give low values 1.03 | locus YDR195W, strain ref2 0.982 | locus YDR297W, strain sur2, hits give low values 1.01 | locus YDR318W, strain mcm21, hits give low values 0.993 | locus YDR334W, strain swr1, hits give low values 1 | locus YDR335W, strain msn5, hits give low values 1.01 | locus YDR388W, hits give low values 0.992 | locus YDR392W, strain spt3, hits give low values 0.981 | locus YDR502C, strain sam2, hits give low values 1 | locus YEL003W, strain gim4, hits give low values 1.01 | locus YEL037C, strain rad23, hits give low values 1.02 | locus YEL061C, strain CIN8 (second series), hits give low values 1.02 | locus YEL061C, strain CIN8, hits give low values 1.02 | locus YER015W, strain faa2, hits give low values 1.02 | locus YER016W, strain bim1, hits give low values 1.02 | locus YER110C, hits give low values 0.988 | locus YER111C, strain swi4, hits give low values 1.02 | locus YER155C, strain BEM2 (second series), hits give low values 1.01 | locus YER155C, strain BEM2, hits give low values 1.01 | locus YER167W, strain BCK2, hits give low values 1.01 | locus YFR010W, strain ubp6, hits give low values 1.01 | locus YGL078C, strain dbp3, hits give low values 0.991 | locus YGL086W, strain mad1, hits give low values 0.991 | locus YGL167C, strain pmr1, hits give low values 1.02 | locus YGL173C, strain kem1, hits give low values 1.01 | locus YGL227W, strain vid30, hits give low values 1.02 | locus YGL240W, strain doc1, hits give low values 1.01 | locus YGL248W, strain PDE1, hits give low values 1.02 | locus YGL253W, strain hxk2, hits give low values 1.02 | locus YGR078C, strain PAC10, hits give low values 1.02 | locus YGR135W, strain pre9, hits give low values 1 | locus YGR229C, strain SMI1, hits give low values 1.03 | locus YGR252W, strain gcn5, hits give low values 0.915 | locus YHR013C, strain ard1, hits give low values 1.02 | locus YHR027C, strain rpn1, hits give low values 1.01 | locus YHR030C, strain SLT2, hits give low values 1.01 and 0.991 | locus YHR079C, strain IRE1 (second series), hits give low values 0.994 | locus YHR079C, strain IRE1, hits give low values 1 | locus YHR094C, strain hxt1, hits give low values 0.991 | locus YHR129C, strain ARP1, hits give low values 0.974 | locus YHR142W, strain chs7, hits give low values 1.02 | locus YHR200W, strain rpn10, hits give low values 0.982 | locus YIL066C, strain RNR3, hits give low values 1.02 | locus YIL073C, strain SPO22, hits give low values 1.01 | locus YIL125W, strain kgd1, hits give low values 0.99 | locus YIR030C, strain dcg1, hits give low values 0.993 | locus YJL092W, strain hpr5, hits give low values 1.01 | locus YJL095W, strain BCK1 (second series), hits give low values 1.02 | locus YJL095W, strain BCK1, hits give low values 1.01 and 0.998 | locus YJL115W, strain asf1, hits give low values 1.02 | locus YJL129C, strain trk1, hits give low values 1.04 | locus YJL134W, strain LCB3, hits give low values 1.01 | locus YJL154C, strain vps35, hits give low values 1.02 | locus YJL164C, strain tpk1, hits give low values 1.03 | locus YJL166W, strain qcr8, hits give low values 1.03 | locus YJL168C, strain set2, hits give low values 0.991 | locus YJL187C, strain SWE1 (second series), hits give low values 1.02 | locus YJL187C, strain SWE1, hits give low values 1.01 | locus YJR043C, strain POL32, hits give low values 0.992 | locus YJR066W, strain TOR1, hits give low values 0.975
